Results filed as inconclusive are left out. Calls of active or inactive are those of the source. Unless noted, calls come from the whole dose curve.
Key:
[1] = Inducers of the Endoplasmic Reticulum Stress Response (ERSR) in human glioma: Validation (AID 504836; active = well fitted curve in the direction sought with a large enough effect; an effect the other way counts as inactive or inconclusive; note: 0% is about no effect)
In short: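 Stably transfected U87-MG human glioma cells carrying a GRP78-based luminescent sensor were seeded at 1000 cells/well, pin-dosed with compounds and incubated 16 h. Luciferase reagent was then added, and end-point luminescence was read after 10 min at room temperature.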

[2] = qHTS for Inhibitors of the Functional Ribonucleoprotein Complex (vRNP) of Lassa (LASV) Arenavirus: LASV Primary Screen - GLuc reporter signal (AID 1347082; calls by dose curve; tested in HEK293 reporter line; note: series mostly up to about 57 µM; % is set by controls: 0 for no effect and ±100 for the full control effect; nearly all actives have a fitted effect of over 60% in size)
[3] = qHTS for Inhibitors of the Functional Ribonucleoprotein Complex (vRNP) of Lassa (LASV) Arenavirus: Viability assay - alamar blue signal for LASV Primary Screen (AID 1347083; calls by dose curve; tested in HEK293 reporter line; note: series mostly up to about 57 µM; % is set by controls: 0 for no effect and ±100 for the full control effect; nearly all actives have a fitted effect of over 80% in size)
[4] = qHTS for Inhibitors of the Functional Ribonucleoprotein Complex (vRNP) of Lymphocytic Choriomeningitis Arenaviruses (LCMV): Viability assay - alamar blue signal for LCMV Primary Screen (AID 1347085; calls by dose curve; tested in HEK293 reporter line; note: series mostly up to about 57 µM; % is set by controls: 0 for no effect and ±100 for the full control effect; nearly all actives have a fitted effect of over 80% in size)
[5] = biological target: Nucleoprotein (Lymphocytic choriomeningitis virus (strain Armstrong)) (UniProt P09992); assay: qHTS for Inhibitors of the Functional Ribonucleoprotein Complex (vRNP) of Lymphocytic Choriomeningitis Arenaviruses (LCMV): LCMV Primary Screen - GLuc reporter signal (AID 1347086); note: series mostly up to about 57 µM; % is set by controls: 0 for no effect and ±100 for the full control effect; nearly all actives have a fitted effect of over 70% in size
[6] = biological target: Bile acid receptor (Homo sapiens) (UniProt Q96RI1); assay: qHTS assay for small molecule agonists of farnesoid X receptor signaling (AID 588527); details: HEK293T FXR-UAS-bla, beta-lactamase ratio, 16 h; activation: stronger effect = higher value;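 note: series mostly up to about 77 µM; 0% = vehicle basal and 100% = reference agonist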
In short: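 FXR-UAS-bla HEK293T cells (10% dialyzed FBS) preincubated 5-7 h at 37 C, then compounds at up to 92 uM for 16 h at 37 C. CCF4 beta-lactamase read-out after 2 h RT. Normalized to chenodeoxycholic acid (100 uM) and DMSO; Hill fit gave EC50 and efficacy.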

[7] = biological target: Peroxisome proliferator-activated receptor delta (Homo sapiens) (UniProt Q03181); assay: qHTS assay for small molecule agonists of peroxisome proliferator-activated receptor delta signaling (AID 588534);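 note: 0% = DMSO basal wells and 100% = positive control agonist at 10 µM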
In short: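 Agonist-mode qHTS; reporter cells, 5 hrs 37 C pre-incubation; compound titration, 18 hrs 37 C; CCF4 dye, 2 hrs RT; fluorescence read. EC50/efficacy via Hill fit.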

[8] = biological target: Alpha-galactosidase (Coffea arabica) (UniProt Q42656); assay: Counterscreen for Glucocerebrosidase Inhibitors: qHTS Assay for Coffee Bean alpha-Galactosidase at pH 5.9 (AID 998; active = well fitted curve in the direction sought with a large enough effect; an effect the other way counts as inactive or inconclusive;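 note: plate controls were uninhibited enzyme for no effect and no-enzyme basal signal for full effect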)
In short: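 In 50 mM citric acid pH 5.9 with 0.005% Tween-20, coffee bean enzyme hydrolyses 80 uM 4-MU alpha-D-galactopyranoside over 20 min at RT. Activity is normalized to controls; AC50 comes from Hill-modelled concentration-response data.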

[9] = biological target: Alpha-galactosidase (Coffea arabica) (UniProt Q42656); assay: Counterscreen for Glucocerebrosidase Inhibitors: qHTS Assay for Coffee Bean alpha-Galactosidase at pH 4.5 (AID 957; active = well fitted curve in the direction sought with a large enough effect; an effect the other way counts as inactive or inconclusive;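 note: series mostly up to about 77 µM; plate controls were enzyme alone for no effect and no enzyme for full effect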)
In short: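 Enzyme is added first (2 nM final), then compounds titrated from 0.7 nM to 77 uM, then 80 uM 4-methylumbelliferyl alpha-D-galactopyranoside; after 20 min at room temperature a pH 10 NaOH/glycine stop precedes fluorescence reading at 365/440 nm.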

[10] = biological target: Ubiquitin carboxyl-terminal hydrolase 1 (Homo sapiens) (UniProt O94782); assay: Inhibitors of USP1/UAF1: Pilot qHTS (AID 504865; active = well fitted curve in the direction sought with a large enough effect; an effect the other way counts as inactive or inconclusive;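 note: rhodamine fluorescence freed from ubiquitin-rhodamine substrate followed over time; top concentration of the series differs between compounds; % is set by controls: 0 for no effect and ±100 for the full control effect; nearly all actives have a fitted effect of over 35% in size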)
In short: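 USP1/UAF1 complex (1nM) preincubated with compound 15 min at room temperature, then Ub-Rho substrate (150nM final) added. Fluorescence read kinetically at 480/540 nm, 6 reads every 60 seconds. Buffer: 50mM HEPES pH 7.8, 0.5mM EDTA, 0.1 mg/ml BSA, 1mM TCEP, 0.01% Tween-20.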

Chain of Peroxisome proliferator-activated receptor delta (Homo sapiens) (Q03181 whole entry, looked up): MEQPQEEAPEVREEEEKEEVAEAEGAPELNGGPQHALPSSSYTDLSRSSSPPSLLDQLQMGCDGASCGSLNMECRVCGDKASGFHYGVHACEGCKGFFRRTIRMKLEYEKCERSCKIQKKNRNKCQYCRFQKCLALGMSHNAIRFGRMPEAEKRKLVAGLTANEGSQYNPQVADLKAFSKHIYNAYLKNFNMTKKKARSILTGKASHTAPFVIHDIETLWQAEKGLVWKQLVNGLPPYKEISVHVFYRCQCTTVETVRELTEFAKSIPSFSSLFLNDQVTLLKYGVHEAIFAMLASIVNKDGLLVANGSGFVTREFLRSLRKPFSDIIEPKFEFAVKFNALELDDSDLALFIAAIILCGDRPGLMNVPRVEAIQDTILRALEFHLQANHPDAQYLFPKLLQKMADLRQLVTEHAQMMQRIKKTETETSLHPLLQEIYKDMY
Chain of Nucleoprotein (Lymphocytic choriomeningitis virus (strain Armstrong)) (P09992 whole entry, looked up): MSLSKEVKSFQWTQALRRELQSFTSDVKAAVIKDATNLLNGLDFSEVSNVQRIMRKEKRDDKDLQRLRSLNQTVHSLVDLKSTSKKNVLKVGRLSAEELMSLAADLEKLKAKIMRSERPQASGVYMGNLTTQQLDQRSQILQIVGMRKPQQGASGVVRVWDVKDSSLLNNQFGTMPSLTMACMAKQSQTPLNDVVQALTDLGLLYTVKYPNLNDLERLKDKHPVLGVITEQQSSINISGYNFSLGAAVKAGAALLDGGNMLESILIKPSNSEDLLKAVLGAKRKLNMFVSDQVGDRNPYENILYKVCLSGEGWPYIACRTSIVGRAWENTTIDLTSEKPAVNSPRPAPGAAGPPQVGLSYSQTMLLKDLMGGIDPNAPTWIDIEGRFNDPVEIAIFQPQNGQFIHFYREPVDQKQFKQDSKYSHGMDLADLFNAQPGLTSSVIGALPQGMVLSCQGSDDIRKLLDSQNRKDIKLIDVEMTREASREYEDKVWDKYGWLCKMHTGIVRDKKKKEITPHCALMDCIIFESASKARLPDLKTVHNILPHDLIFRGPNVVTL
Chain of Alpha-galactosidase (Coffea arabica) (Q42656 whole entry, looked up): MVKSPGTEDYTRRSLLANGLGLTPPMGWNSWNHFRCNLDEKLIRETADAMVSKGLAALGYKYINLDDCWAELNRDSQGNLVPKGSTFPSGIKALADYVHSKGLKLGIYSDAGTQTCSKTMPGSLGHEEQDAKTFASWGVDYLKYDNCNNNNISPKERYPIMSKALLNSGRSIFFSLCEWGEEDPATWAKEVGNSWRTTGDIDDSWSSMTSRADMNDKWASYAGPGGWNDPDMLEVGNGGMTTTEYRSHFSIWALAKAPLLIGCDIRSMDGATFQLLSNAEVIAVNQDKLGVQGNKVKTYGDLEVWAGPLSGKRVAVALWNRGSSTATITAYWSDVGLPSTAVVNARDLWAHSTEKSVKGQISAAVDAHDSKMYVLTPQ
Chain of Bile acid receptor (Homo sapiens) (Q96RI1 whole entry, looked up): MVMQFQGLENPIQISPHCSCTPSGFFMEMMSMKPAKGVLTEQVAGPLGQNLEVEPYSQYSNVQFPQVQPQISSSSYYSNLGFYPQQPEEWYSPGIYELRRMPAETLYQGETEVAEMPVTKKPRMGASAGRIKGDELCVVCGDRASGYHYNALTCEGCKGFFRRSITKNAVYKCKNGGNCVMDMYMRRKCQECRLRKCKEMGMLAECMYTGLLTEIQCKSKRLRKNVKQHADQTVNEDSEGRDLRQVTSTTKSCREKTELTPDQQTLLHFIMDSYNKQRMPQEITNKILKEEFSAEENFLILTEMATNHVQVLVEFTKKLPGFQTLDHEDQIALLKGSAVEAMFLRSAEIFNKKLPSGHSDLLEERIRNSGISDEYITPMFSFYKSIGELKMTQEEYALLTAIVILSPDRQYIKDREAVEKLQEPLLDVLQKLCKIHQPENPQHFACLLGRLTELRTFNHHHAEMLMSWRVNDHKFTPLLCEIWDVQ
Chain of Ubiquitin carboxyl-terminal hydrolase 1 (Homo sapiens) (O94782 whole entry, looked up): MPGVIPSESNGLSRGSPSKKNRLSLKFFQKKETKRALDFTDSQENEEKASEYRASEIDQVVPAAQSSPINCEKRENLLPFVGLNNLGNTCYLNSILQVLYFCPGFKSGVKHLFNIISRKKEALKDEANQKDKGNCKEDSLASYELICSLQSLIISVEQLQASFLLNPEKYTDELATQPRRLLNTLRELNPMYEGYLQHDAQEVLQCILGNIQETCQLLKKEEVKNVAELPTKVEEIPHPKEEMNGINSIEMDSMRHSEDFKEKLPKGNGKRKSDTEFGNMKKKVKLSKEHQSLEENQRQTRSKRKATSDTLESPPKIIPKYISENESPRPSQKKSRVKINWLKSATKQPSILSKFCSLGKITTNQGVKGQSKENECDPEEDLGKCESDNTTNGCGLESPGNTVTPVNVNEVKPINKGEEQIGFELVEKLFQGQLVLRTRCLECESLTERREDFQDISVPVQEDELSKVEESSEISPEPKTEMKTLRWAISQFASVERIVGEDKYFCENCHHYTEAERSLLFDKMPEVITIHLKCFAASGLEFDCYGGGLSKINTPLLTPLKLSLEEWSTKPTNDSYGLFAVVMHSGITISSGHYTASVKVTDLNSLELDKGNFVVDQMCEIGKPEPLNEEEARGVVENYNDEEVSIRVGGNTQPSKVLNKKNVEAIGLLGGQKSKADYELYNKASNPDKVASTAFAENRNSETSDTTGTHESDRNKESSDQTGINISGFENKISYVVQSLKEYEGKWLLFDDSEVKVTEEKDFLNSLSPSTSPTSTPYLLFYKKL

N[C@H](C(=O)O)[C@H](Cc1ccccc1)C(=O)O
inactive: outcome [1] | Potency [2] | Potency [3] | Potency [4] | Potency [5]

CC1CC2C3CCC4=CC(=O)C=C[C@]4(C)[C@@]3(F)[C@@H](O)C[C@]2(C)[C@@]1(O)C(=O)CO (stereo not given in full)
inactive: outcome [1] | Potency [2] | Potency [3] | Potency [4] | Potency [5]

CNc1ncnc2c1ncn2[C@@H]1O[C@H](CO)[C@@H](O)[C@H]1O
inactive: outcome [1] | Potency [2] | Potency [3] | Potency [4] | Potency [5]

COC(=O)CCC(=O)OC
inactive: activation [6] 2.67% | Potency [7] | Potency [2] | Potency [3] | Potency [4] | Potency [5]

CC=O
inactive: activation [6] -1.84% | Potency [7] | Potency [2] | Potency [3] | Potency [4] | Potency [5]

CN1CCc2cc(NC(=O)Nc3cccnc3)ccc21
inactive: outcome [8] | outcome [1] | Potency [2] | Potency [3] | Potency [4] | Potency [5]

NC(N)=[N+]1CCc2ccccc2C1
inactive: outcome [9] | outcome [8] | outcome [1] | Potency [2] | Potency [3] | Potency [4] | Potency [5]

CN1C2CC(OC(=O)[C@H](CO)c3ccccc3)CC1C1OC12 (stereo not given in full)
inactive: Potency [10] | Potency [2] | Potency [3] | Potency [4] | Potency [5]

CC(C)CCCCCCCCCCCCCCC(=O)O
inactive: Potency [7] | Potency [2] | Potency [3] | Potency [4] | Potency [5]

From PubChem BioAssay (NCATS)
